Test results published in the supplement of paper PMC6411743.
± gives the standard deviation of the averaged measurements. Of roughly 6,200 targets only a part is listed; those with the largest changes were picked by preference.

Legend:
Test in all cases: NP40-soluble protein abundance relative to vehicle (solubility fold change) (ratio); higher = more soluble protein in presence of AMP-PNP
DDX49 = biological target: T1, DDX49 (UniProt Q9Y6V7)
T1 sequence (whole entry): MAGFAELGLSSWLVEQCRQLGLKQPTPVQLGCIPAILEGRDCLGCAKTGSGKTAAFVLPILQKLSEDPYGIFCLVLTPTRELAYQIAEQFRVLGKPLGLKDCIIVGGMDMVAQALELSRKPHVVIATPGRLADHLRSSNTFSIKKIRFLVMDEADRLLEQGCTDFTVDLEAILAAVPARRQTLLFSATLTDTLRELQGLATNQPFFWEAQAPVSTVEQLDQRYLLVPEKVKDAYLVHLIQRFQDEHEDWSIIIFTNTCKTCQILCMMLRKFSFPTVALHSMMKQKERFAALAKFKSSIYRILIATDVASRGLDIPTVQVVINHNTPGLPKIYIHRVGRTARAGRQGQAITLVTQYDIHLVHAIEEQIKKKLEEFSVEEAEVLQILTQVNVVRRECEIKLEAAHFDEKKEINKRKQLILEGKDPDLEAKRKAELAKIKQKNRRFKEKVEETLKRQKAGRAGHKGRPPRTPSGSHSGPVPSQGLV
How it was run: (§1)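 Jurkat crude lysate prepared with a Dounce homogeniser was treated at eight concentrations spanning 0.1 to 10 mM, 10 min at room temperature then 3 min at 37 °C. Solubilisation with 0.8% NP40 and benzonase and ultracentrifugation preceded TMT labelling of the supernatant for LC-MS/MS. Fold change against the detergent-processed vehicle was determined per replicate from vsn-normalised intensities, across three independent experiments.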

MAD1L1 = biological target: T2, MAD1L1 (UniProt Q9Y6D9)
T2 sequence (whole entry): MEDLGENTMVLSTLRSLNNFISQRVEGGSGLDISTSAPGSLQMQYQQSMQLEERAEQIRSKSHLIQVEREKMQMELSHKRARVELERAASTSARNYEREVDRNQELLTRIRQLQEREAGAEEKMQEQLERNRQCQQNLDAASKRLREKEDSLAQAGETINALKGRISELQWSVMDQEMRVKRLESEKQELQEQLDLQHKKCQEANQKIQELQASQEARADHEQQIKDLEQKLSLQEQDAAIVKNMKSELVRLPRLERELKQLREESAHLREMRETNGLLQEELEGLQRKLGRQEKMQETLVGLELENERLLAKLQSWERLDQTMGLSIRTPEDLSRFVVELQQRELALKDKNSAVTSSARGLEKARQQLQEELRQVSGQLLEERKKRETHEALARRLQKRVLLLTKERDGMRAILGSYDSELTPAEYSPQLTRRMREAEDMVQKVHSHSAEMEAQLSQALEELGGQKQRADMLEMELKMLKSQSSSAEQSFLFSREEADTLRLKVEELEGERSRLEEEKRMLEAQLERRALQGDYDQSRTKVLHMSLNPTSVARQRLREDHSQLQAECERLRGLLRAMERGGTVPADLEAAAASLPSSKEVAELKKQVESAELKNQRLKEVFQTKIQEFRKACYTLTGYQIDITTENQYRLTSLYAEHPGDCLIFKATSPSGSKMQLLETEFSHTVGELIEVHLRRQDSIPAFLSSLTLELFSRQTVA
How it was run: as §1

OAS3 = biological target: T3, OAS3 (UniProt Q9Y6K5)
T3 sequence (whole entry): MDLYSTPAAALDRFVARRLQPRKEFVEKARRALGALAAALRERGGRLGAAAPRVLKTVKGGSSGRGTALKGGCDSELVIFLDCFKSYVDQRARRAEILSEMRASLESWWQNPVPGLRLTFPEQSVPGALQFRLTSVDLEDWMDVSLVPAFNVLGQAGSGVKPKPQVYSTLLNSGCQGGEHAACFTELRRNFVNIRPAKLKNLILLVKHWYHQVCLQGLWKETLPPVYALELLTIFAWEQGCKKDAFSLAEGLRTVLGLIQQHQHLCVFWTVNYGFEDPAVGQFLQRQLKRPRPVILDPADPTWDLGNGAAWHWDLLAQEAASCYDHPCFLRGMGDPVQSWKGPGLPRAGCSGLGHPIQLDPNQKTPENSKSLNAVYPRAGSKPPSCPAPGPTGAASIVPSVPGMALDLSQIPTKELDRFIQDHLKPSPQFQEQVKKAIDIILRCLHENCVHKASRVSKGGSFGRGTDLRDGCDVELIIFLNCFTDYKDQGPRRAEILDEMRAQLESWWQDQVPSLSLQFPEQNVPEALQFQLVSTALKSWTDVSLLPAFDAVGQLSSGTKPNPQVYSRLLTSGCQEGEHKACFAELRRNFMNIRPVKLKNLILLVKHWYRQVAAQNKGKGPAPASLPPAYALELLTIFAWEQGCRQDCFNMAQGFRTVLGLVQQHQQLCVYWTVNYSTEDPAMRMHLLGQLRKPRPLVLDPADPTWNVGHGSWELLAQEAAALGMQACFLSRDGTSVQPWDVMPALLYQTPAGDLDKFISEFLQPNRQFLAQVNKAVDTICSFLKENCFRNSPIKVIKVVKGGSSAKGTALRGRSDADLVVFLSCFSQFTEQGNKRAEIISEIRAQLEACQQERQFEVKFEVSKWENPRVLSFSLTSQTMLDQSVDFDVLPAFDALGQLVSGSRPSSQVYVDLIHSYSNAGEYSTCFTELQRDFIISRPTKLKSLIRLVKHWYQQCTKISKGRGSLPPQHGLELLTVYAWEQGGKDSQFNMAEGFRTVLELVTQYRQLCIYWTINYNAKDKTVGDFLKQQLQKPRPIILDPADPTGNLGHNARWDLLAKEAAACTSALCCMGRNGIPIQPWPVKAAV
How it was run: as §1

S4R3R2 = S4R3R2 (UniProt Q9NXR5)
How it was run: as §1

Chain of S4R3R2 (Q9NXR5 whole entry, one chain of several): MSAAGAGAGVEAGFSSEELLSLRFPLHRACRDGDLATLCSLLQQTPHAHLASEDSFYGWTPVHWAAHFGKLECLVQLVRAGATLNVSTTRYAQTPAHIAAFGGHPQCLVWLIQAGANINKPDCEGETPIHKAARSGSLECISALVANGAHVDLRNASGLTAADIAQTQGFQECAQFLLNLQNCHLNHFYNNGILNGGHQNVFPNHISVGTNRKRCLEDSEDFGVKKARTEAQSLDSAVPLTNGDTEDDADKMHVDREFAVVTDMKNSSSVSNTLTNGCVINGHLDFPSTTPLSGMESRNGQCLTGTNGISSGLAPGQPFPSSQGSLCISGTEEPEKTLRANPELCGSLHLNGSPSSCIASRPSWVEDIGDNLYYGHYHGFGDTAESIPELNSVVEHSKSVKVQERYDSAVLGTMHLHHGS

## Nc1ncnc2c1ncn2[C@@H]1O[C@H](COP(=O)(O)OP(=O)(O)NP(=O)(O)O)[C@@H](O)[C@H]1O [adenylyl imidodiphosphate]
DDX49; concentration: 1mM
  NP40-soluble protein abundance: 1.09 ± 0.076
DDX49; concentration: 2mM
  NP40-soluble protein abundance: 1.13 ± 0.092
DDX49; concentration: 4mM
  NP40-soluble protein abundance: 1.15 ± 0.12
DDX49; concentration: 6mM
  NP40-soluble protein abundance: 1.13 ± 0.1
DDX49; concentration: 8mM
  NP40-soluble protein abundance: 1.15 ± 0.12
DDX49; concentration: 10mM
  NP40-soluble protein abundance: 1.24 ± 0.21
MAD1L1; concentration: 1mM
  NP40-soluble protein abundance: 1.02 ± 0.028
MAD1L1; concentration: 2mM
  NP40-soluble protein abundance: 1.03 ± 0.039
MAD1L1; concentration: 4mM
  NP40-soluble protein abundance: 1.02 ± 0.047
MAD1L1; concentration: 6mM
  NP40-soluble protein abundance: 0.986 ± 0.021
MAD1L1; concentration: 8mM
  NP40-soluble protein abundance: 0.983 ± 0.046
MAD1L1; concentration: 10mM
  NP40-soluble protein abundance: 1 ± 0.057
OAS3; concentration: 1mM
  NP40-soluble protein abundance: 1.01 ± 0.012
OAS3; concentration: 2mM
  NP40-soluble protein abundance: 1.02 ± 0.04
OAS3; concentration: 4mM
  NP40-soluble protein abundance: 1.02 ± 0.032
OAS3; concentration: 6mM
  NP40-soluble protein abundance: 0.998 ± 0.033
OAS3; concentration: 8mM
  NP40-soluble protein abundance: 1.02 ± 0.043
OAS3; concentration: 10mM
  NP40-soluble protein abundance: 0.998 ± 0.018
S4R3R2; concentration: 1mM
  NP40-soluble protein abundance: 1.04 ± 0.031
S4R3R2; concentration: 2mM
  NP40-soluble protein abundance: 1.05 ± 0.063
S4R3R2; concentration: 4mM
  NP40-soluble protein abundance: 1.02 ± 0.027
S4R3R2; concentration: 6mM
  NP40-soluble protein abundance: 1.01 ± 0.041
S4R3R2; concentration: 8mM
  NP40-soluble protein abundance: 0.983 ± 0.011
S4R3R2; concentration: 10mM
  NP40-soluble protein abundance: 0.983 ± 0.022
